# From PubChem BioAssay AID504847 (National Center for Advancing Translational Sciences (NCATS), 2011)
# Values joined by “and” are separate entries in the source; they are usually repeats but may differ in a detail not shown here. Equal values may be shown once. Screen size: about 400,000 compounds; about 3,700 (0.93%) were called active. Roughly 3% stayed inconclusive and do not appear here. The sample holds actives, similar compounds and a random draw of the others, so the mix is not that of the screen. The call rests on the fitted dose curve; in most records, active means well fitted inhibition curve with a large enough effect; inconclusive means small, poorly fitted or top-dose-only effect, or another doubt; inactive means no such curve, though single readings can be large or run the other way. Where a SMILES comes first, the peptide text is derived from it. Side-chain parts run from the residue outwards. [ ]: non-standard residue; d: D form. The star is where a group is joined. X1 = CCC(C)C(N)C1=NC(C(=O)*)CS1; Orn = NCCC[CH](N)C(=O)O
# Target: Vitamin D3 receptor (Homo sapiens) (UniProt P11473)
# Sequence (P11473 whole entry, looked up): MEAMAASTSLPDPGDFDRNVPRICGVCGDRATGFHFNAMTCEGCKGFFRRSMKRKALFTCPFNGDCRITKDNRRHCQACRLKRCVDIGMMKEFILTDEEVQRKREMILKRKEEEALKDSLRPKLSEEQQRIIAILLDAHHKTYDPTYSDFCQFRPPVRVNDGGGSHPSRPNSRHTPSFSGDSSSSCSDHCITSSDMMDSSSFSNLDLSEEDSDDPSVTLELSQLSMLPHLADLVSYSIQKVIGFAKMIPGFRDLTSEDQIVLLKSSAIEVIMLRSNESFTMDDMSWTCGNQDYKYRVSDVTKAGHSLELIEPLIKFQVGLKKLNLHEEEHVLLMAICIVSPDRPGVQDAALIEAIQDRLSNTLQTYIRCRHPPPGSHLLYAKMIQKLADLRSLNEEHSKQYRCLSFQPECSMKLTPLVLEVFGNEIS
# Assay: Inhibitors of the vitamin D receptor (VDR): qHTS
# Details: VDR-SRC2-3 peptide fluorescence polarization, 2 h; max response, negative = inhibition: active compounds read low
# Method in brief: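 Fluorescence polarization assay measuring small-molecule disruption of VDR binding to the coregulator peptide SRC2-3. Compounds were pin-transferred (23 nl) into the reagent mix and incubated 2 h at room temperature before reading.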
# On the % scale 0 is the no-effect control and ±100 the full control effect; potency means the concentration at half of the fitted maximal effect.
Structure (SMILES),"max response, negative = inhibition",Potency
COc1ccc2ncc3c(-c4ccc(C)c(C)c4)nn(CC(=O)NC4CCCC4)c3c2c1,5.23% (inactive),
N#Cc1c(-c2ccccc2)nc(SCc2cccc(C(F)(F)F)c2)[nH]c1=O,,79.4 µM (active)
COC(=O)c1cccc(-n2[nH]nnc2=S)c1,,79.4 µM (active)
O=c1cnc2cnc(Nc3ccccc3)nc2n1Cc1ccc(F)cc1,-4.57% (inactive),
Cc1nc2ccccn2c(=O)c1NC(=O)c1c(F)cccc1F,13.4% (inactive),
CCC1CN(S(=O)(=O)c2cc(-c3cc(C)no3)ccc2C)c2cc(C)ccc2O1 (stereo not drawn),10.7% (inactive),
Cc1ccc(-c2nn(CC(C)(C)C)c3ncnc(N)c23)cc1,-0.691% (inactive),
CCOc1ccc(-c2n[nH]c3c2C(c2ccccc2OC)N(c2ccc(Br)cc2)C3=O)cc1 (stereo not drawn),-27% (inactive),
CC(Sc1nnc2c(n1)C1CCC2(C)C1(C)C)C(=O)Nc1ccccc1 (stereo not drawn),-21.5% (inactive),
Cc1cc(C(=O)NNS(=O)(=O)c2ccccc2C(F)(F)F)nn1C(C)(C)C,3.25% (inactive),
Cc1ccc(CS(=O)(=O)c2ncc(Cl)c(C(=O)Nc3nnc(C)s3)n2)cc1,,25.1 µM (active)
CCN1CCN(c2cc(C)c3cc(NC(=O)c4cc(Cl)ccc4OC)ccc3n2)CC1,-8.13% (inactive),
CSc1ccccc1C(=O)NCc1ccccc1,10.4% (inactive),
Cc1ccc(C)c(NC(=S)NNC(=S)Nc2ccc(C(C)C)cc2)c1,,35.5 µM (active)
COc1ccccc1N1CCN(/N=C\C(Br)=C\c2ccccc2)CC1,,44.7 µM (active)
CCN(CCCNC(=O)Cn1ncc2c([nH]c3ccccc32)c1=O)c1cccc(C)c1,2.86% (inactive),
COc1ccccc1CNc1ncnc2ccc(-c3ccc4c(c3)OCO4)cc12,-6.36% (inactive),
CCOC(=O)Cc1csc(NC(=O)CSc2nc(C)cc(=O)[nH]2)n1,,44.7 µM (active)
CCN(CC)c1nc(C#N)nc(OC)n1,-23.3% (inactive),
O=C(CSc1nnc(CNC(=O)c2ccccc2)n1-c1ccc(F)cc1)Nc1ccccc1F,2.71% (inactive),
O=C(Nc1cccc(-c2nc3ccccc3o2)c1)c1cccc(Br)c1,4.46% (inactive),
Cc1ccc(O)c(NC(=O)CCS(=O)(=O)c2nc(-c3ccc4c(c3)OCO4)cc(C(F)(F)F)n2)c1,,50.1 µM (active)

Structure (SMILES),"max response, negative = inhibition",Potency
CCOC(=O)N1CCN(C(c2cccnc2)c2ccc3cccnc3c2O)CC1 (stereo not drawn),,39.8 µM (active)
CN(Cc1ccccc1)C(=O)c1cc2c(=O)n(C)c3ccccc3c2s1,-5.87% (inactive),
CCCCCCCCCCCCCCCCO,0.1% (inactive) and 6.37% (inactive),
CCCS(=O)(=O)N1CCC(CCOc2ccccc2)(C(=O)OCC)CC1,-9.73% (inactive),
COc1cc(/C=N/N2CCN(c3ccccc3)CC2)ccc1OC(C)=O,-1.69% (inactive),
COc1ccc(Cl)cc1NC(=O)C(C)Sc1nc2c(c(=O)[nH]1)CCCC2 (stereo not drawn),5.96% (inactive),
CC(=O)/C(C)=N\O,-2.4% (inactive),
Cc1ccc(C)c(N2CCN(C(c3ccccc3)c3nnc(-c4ccccc4)o3)CC2)c1 (stereo not drawn),0% (inactive),
CNS(=O)(=O)c1cccc(C(=O)NCC2CCCCC2)c1,12.7% (inactive),
Cc1ccc(C)c(N2CCN(C(=O)Cn3ncc4c(=O)oc5ccc(C)cc5c43)CC2)c1,-7.32% (inactive),
CCc1ccccc1NC(=O)c1sc2nc3c(cc2c1N)CN(Cc1ccccc1)CC3,-9.37% (inactive),
CCCn1c2ccccc2c2cnn(CC(=O)NCCCOC(C)C)c(=O)c21,4.17% (inactive),
CC(C)(C)c1nnc(NC(=O)C2c3ccccc3Oc3ccccc32)s1,,35.5 µM (active)
CCOC(=O)C1C/C(=C\C(C)=O)c2cccc(C(F)(F)F)c2O1 (stereo not drawn),-3.65% (inactive),
CC1CC(C)CN(c2oc(-c3ccc(OCc4ccc(Cl)cc4)cc3)nc2C#N)C1 (stereo not drawn),-6.19% (inactive),
CN(C)c1nc(NN)nc(Nc2ccc(F)cc2)n1,-11.3% (inactive),
N#CC1=C(N)Oc2n[nH]c(CSc3ccccc3)c2C12C(=O)Nc1ccccc12 (stereo not drawn),12% (inactive),
CC(C)(C)SCCNC(=O)c1cccc([N+](=O)[O-])c1,-16.4% (inactive),
O=C(c1ccco1)N1CCC[C@@]2(CCN(c3ccccc3)C2)C1,,44.7 µM (active)
O=c1c(=O)n(Cc2c(F)cccc2Cl)ccn1Cc1ccccc1,-1.19% (inactive),
NS(=O)(=O)c1ccc(NC2=CC(c3ccc(F)cc3)N(c3ccc(S(N)(=O)=O)cc3)C2=O)cc1 (stereo not drawn),21.6% (inactive),
Cc1ccc(-c2nc3ccccn3c2Nc2ccc(F)cc2)o1,-13.1% (inactive),

Structure (SMILES),"max response, negative = inhibition",Potency
COc1cc(C2CC(=O)N3CN(Cc4ccccc4)CSC3=C2C#N)ccc1OCc1ccccc1 (stereo not drawn),,22.4 µM (active)
CCc1nnc(SCC(=O)Nc2cc(OC)ccc2OC)nc1CC,8.11% (inactive),
CC(=NNC(=O)c1ccc2nc[nH]c2c1)c1ccc(Br)cc1,-21.3% (inactive),
CCNCCC(=O)N1c2ccccc2Sc2ccc(NC(=O)OCC)cc21,-7.06% (inactive),
CC1CCN(C(=S)c2cccc([N+](=O)[O-])c2)CC1,9.7% (inactive),
CCCCc1ccc(NC(=O)CN2C(=O)NC(Cc3ccccc3)C2=O)cc1 (stereo not drawn),3.7% (inactive),
Cc1ccccc1-c1nc(CS(=O)(=O)CC(=O)Nc2cc(Cl)cc(Cl)c2)c(C)o1,13% (inactive),
O=C(CN1CCOCC1)N/N=C/c1ccc(-c2ccc(Br)cc2)o1,13.8% (inactive),
CCN1C(=O)c2ccccc2Sc2ccc(NC(=O)Cc3ccc(OC)cc3)cc21,7.46% (inactive),
Cc1ccc(-c2cc(C(=O)NC3CCN(Cc4ccccc4)CC3)c3ccccc3n2)cc1,-7.79% (inactive),
COCCn1c(CCC(=O)Nc2cc(C)ccc2C)nc2cccnc21,7.95% (inactive),
Cc1ccc(-c2nnc3c4ccccc4c(C)nn23)cc1NC(=O)c1cccc(Br)c1,-6.72% (inactive),
C[C@@H]1O[C@@H](OC[C@H]2O[C@@H](Oc3c(-c4cccc(O)c4O)oc4cc(O)cc(O)c4c3=O)[C@H](O)[C@@H](O)[C@@H]2O)[C@H](O)[C@H](O)[C@H]1O,2.29% (inactive),
N#Cc1c(-c2ccc(F)cc2)nc(-c2ccccc2)[nH]c1=O,13.1% (inactive),
O=c1n(Cc2cccc(C(F)(F)F)c2)c2ccccc2c2nc(-c3ccccc3)nn12,-21.7% (inactive),
FC(F)(F)c1ccccc1-c1nc(-n2ccnc2)c2ccccc2n1,,50.1 µM (active)
Cc1ccccc1NC(=O)c1c(NC(=O)c2ccccc2F)sc2c1CCC(C)C2 (stereo not drawn),-12.5% (inactive),
Cc1ccc(OCC(=O)Nc2ccc(Cl)c(-c3nc4ccccc4[nH]3)c2)cc1C,2.81% (inactive),
O=C(C1CC(=O)N(C2CCCCC2)C1)N1CCN(c2ccccc2)CC1 (stereo not drawn),-11.8% (inactive),
COc1cccc(-c2nc(Nc3ccncc3)c3ccccc3n2)c1,16.5% (inactive),
CN(C)c1ccc(N/C=C/C(=O)C(F)(F)F)cc1,,25.1 µM (active)
Cn1c(=O)c2c(ncn2CC(=O)Nc2cccc(C(F)(F)F)c2)n(C)c1=O,2.35% (inactive),

Structure (SMILES),"max response, negative = inhibition",Potency
Cc1cccc(C(=O)Nc2ccc(C(=O)/C=C/c3cccs3)cc2)c1,5.44% (inactive),
CCCCN1C(=O)/C(=C(/C#N)C(N)=O)c2ccccc21,,50.1 µM (active)
COc1ccc(C2CC(=O)Nc3c2c(=O)nc2c(C)cccn32)cc1OC (stereo not drawn),12.4% (inactive),
CCC1CCCCN1Cc1c(O)ccc2c(=O)c(Oc3ccccc3Cl)c(C(F)(F)F)oc12 (stereo not drawn),-11.4% (inactive),
Cc1ccc(S(=O)(=O)c2nc(-c3cccs3)oc2N2CCCCC2)cc1,28.2% (inactive),
CCOC(=O)c1c(C)[nH]c(CCC(=O)Nc2ccc(OC)c(OC)c2)c1C,-6.79% (inactive),
CCC(C)C(N)C1=NC(C(=O)NC(CC(C)C)C(=O)NC(CCC(=O)O)C(=O)NC(C(=O)NCCCCC2NC(=O)C(CC(N)=O)NC(=O)C(CC(=O)O)NC(=O)C(Cc3cnc[nH]3)NC(=O)C(Cc3ccccc3)NC(=O)C(C(C)CC)NC(=O)C(CCCN)NC2=O)C(C)CC)CS1 (stereo not drawn) (cyclo(DNK([Ile-Glu-Leu-X1])[Orn]IFH); configuration not given here),-26.4% (inactive),
CC(=O)c1c(C)oc2ccc(NS(=O)(=O)c3ccc(C(=O)O)cc3)cc12,11.8% (inactive),
CCOC(=O)c1ccccc1N1C(=O)C2Sc3[nH]c(=O)sc3C(/C=C/c3ccccc3)C2C1=O (stereo not drawn),-26.2% (inactive),
CCOC(=O)c1ccc(-c2ccc(/C=C(\C#N)C(=O)Nc3ccc(OCC)cc3)o2)cc1,-4.51% (inactive),
CCc1ccc(NC(=O)C2CCCN2S(=O)(=O)c2ccc3nc(-c4ccccc4)[nH]c3c2)cc1 (stereo not drawn),14.5% (inactive),
CCC(C)NC(=O)Cn1c(=O)n(-c2ccc(Cl)cc2)c(=O)c2c3c(sc21)CCCC3 (stereo not drawn),7.47% (inactive),
COc1cc(/C=C2/C(=O)ON=C2C)ccc1OCc1cccc(F)c1,,25.1 µM (active)
O=C(NCC1CC1)C1(C(F)(F)F)C/C(=C\CCO)CCCO1 (stereo not drawn),-6.83% (inactive),
COc1ccc(OC)c(NC(=O)C2CCN(S(=O)(=O)c3ccc(C)cc3)CC2)c1,29.3% (inactive),
COc1ccc(CCNC(=O)c2cc3cccc4c3n2CC(C)S4)c(OC)c1OC (stereo not drawn),4.11% (inactive),
O=[N+]([O-])c1ccccc1SNc1ccccn1,-25% (inactive),
Cc1cccc(N2CCN(c3ccc(C(=O)O)cc3NC(=O)c3ccccc3F)CC2C)c1 (stereo not drawn),1.51% (inactive),
CCOc1ccc(NC(=O)CSc2nnc3c(n2)[nH]c2ccc(S(=O)(=O)N4CCOCC4)cc23)cc1,3.89% (inactive),
O=c1ccc2c(-c3ccccc3S(=O)(=O)O)c3ccc(O)c(O)c3oc-2c1O,,35.5 µM (active)
Cc1cccc(Oc2c([N+](=O)[O-])c(=O)n(C)c3ccccc23)c1,,39.8 µM (active)
CN(C)C(=O)N=NC(=O)N(C)C,,20 µM (active)
